The test system of assay [1] is Wnt5a (protein binding on small-molecule microarray). The assay is described as follows: Wnt5a binders on small-molecule microarray, primary screen, biophysical, 635/667 nm fluorescence (AID 1142).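 Further: fluorescence read at 667 nm with signal to noise per printed feature.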 The note with it: 635 nm fluorescence, higher = more signal.
A short description of assay [2]: cell viability in Huh7 cells, primary screen, cytotoxicity control for HCV replication inhibitor project, CellTiter-Glo luminescence, basal, 48 h (AID 1143).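 Further: Huh7 hepatoma cells carrying a hepatitis C replication reporter with no stimulus; test concentration not given here.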 The note with it: Huh7 HCV replicon, higher = more signal, called active from +8 up or from −8 down.
Assay [3] in a line: P. aeruginosa biofilm formation inhibitors, primary screen, PAO1 strain, BacTiter-Glo luminescence, LB-PBS (AID 1144). The note with it: 12 h, higher = more signal.
Assay [4] in a line: CREB reporter modulators without forskolin, primary screen, cell-based, PC12, CRE-LacZ reporter, unstimulated (AID 1145). The conditions noted are these: no forskolin, luminescence, 4.5 h, higher = more signal, called active from +8 up or from −8 down.
Assay [5] in a line: CREB reporter modulators under forskolin, primary screen, cell-based, PC12, CRE-LacZ reporter, forskolin-stimulated (AID 1146).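 Further: PC12 cells with 6xCRE LacZ reporter stimulated by forskolin 10 µM; beta-galactosidase reporter signal reflecting CREB driven transcription.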 The conditions noted are these: luminescence, 4.5 h, higher = more signal, called active from +8 up or from −8 down.
In assay [6] the target is Streptavidin (Streptomyces avidinii) (UniProt P22629). Briefly: streptavidin binders on small-molecule microarray, primary screen, artefact control for SMM compound annotation, biophysical, 635/667 nm fluorescence (AID 1147).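 Further: signal reflects streptavidin binding to arrayed compounds as a control protein.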 The conditions noted are these: streptavidin binding, higher = more signal.
Assay [7] is described as follows: small-molecule binders of probe aInhba, primary screen, biochemical, small-molecule microarray, 635/667 nm fluorescence (AID 1148).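 Further: score merges 667nm spot fluorescence with signal-to-noise for antibody binding to printed compounds.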 The conditions noted are these: higher = more signal.
Assay [8] concerns the target Torsin-1A (Homo sapiens) (UniProt O14656). The assay is described as follows: torsin A binders from cell lysate, primary screen, small-molecule microarray, wild-type, 635/667 nm (AID 1149). The conditions noted are these: COS7 hTOR1A-WT lysate, 635 nm fluorescence, higher = more signal.
For assay [9] the target is unchanged. Briefly: small-molecule binders of mutant TOR1A in lysate, primary screen, cell lysate, small-molecule microarray, COS7 lysate, 635/667 nm fluorescence (AID 1150).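 Further: score pools 667 nm emission and signal to noise measuring lysate protein binding.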 The note with it: COS7 hTOR1A mutant lysate, 635 nm fluorescence, higher = more signal.
Assay [10] has as its system Sonic hedgehog protein (Shh). Briefly: small-molecule binders of Shh protein, primary screen, biochemical, small-molecule microarray, 635/667 nm fluorescence (AID 1151).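 Further: Shh protein binding to compounds spotted on small-molecule microarray slides; score combines spot fluorescence intensity with signal-to-noise across triplicate slides.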 The conditions noted are these: small-molecule microarray binding, 635 nm fluorescence; higher = more signal.
The nature of assay [11]: E. coli DRC41 culture turbidity changes, primary screen, E. coli filamentation inducer project, strain DRC41, OD650, 48 h (AID 1152).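 Further: E. coli MC1000 strain DRC41 lacking acrAB efflux pump and sulA.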 The conditions noted are these: E. coli DRC41 (acrAB sulA), higher = more signal, called active from +8 up or from −8 down.
Assay [12] is described as follows: small-molecule binders of probe aLefty1, primary screen, biochemical, small-molecule microarray, 635/667 nm fluorescence (AID 1153).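 Further: score merges spot fluorescence with signal-to-noise ratio from the scanned slide images.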 The note with it: higher = more signal.
Assay [13] is described as follows: PSAC antagonists in infected red cells, primary screen, cell-based, P. falciparum Indochina, OD700, 1 h (AID 1154). The conditions noted are these: P. falciparum Indochina infected RBC osmotic lysis, higher = more signal, called active from +8 up or from −8 down.
Assay [14] can be described thus: PSAC antagonists in infected red cells, primary screen, cell-based, P. falciparum Indochina, OD700, 2 h (AID 1155).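 Further: lysis reports solute entry through the parasite surface anion channel PSAC; channel blockers reduce lysis of infected cells.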 The note with it: P. falciparum Indochina infected erythrocytes, osmotic lysis OD700; higher = more signal, called active from +8 up or from −8 down.
Assay [15] is described as follows: osmotic lysis modulators in infected erythrocytes, primary screen, PSAC antagonist project, cell-based, P. falciparum Indochina, OD700, 3 h (AID 1156). The note with it: higher = more signal, called active from +8 up or from −8 down.
Assay [16] in a line: PSAC antagonists in infected red cells, primary screen, cell-based, P. falciparum Indochina, OD700, 18 h (AID 1157). The note with it: P. falciparum Indochina infected erythrocytes, osmotic lysis OD700, 18 h; higher = more signal, called active from +8 up or from −8 down.
Assay [17] can be described thus: modulators of S6 phosphorylation in cells, primary screen, cell-based, A549, cytoblot, luminescence, serum-stimulated (AID 1158).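 Further: serum-stimulated A549 lung adenocarcinoma cells; signal is phosphorylated S6 detected by cytoblot immunostaining with HRP secondary.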 The note with it: A549 phospho-S6 cytoblot, 5 h, higher = more signal.
Assay [18] concerns the target NADPH oxidase 2 (Homo sapiens) (UniProt P04839). The assay is described as follows: NOX2-dependent H2O2 signal modulators, primary screen, NOX inhibitor project, cell-based, HEK293-NOX2, PMA-stimulated, Amplex Red fluorescence (AID 1159). Further: test concentration not given here. The conditions noted are these: 45 min, higher = more signal, called active from +8 up or from −8 down.
For assay [19], the target named is NADPH oxidase 4 (Homo sapiens) (UniProt Q9NPH5). Briefly: NOX4-dependent H2O2 signal modulators, primary screen, NOX inhibitor project, cell-based, HEK293-NOX4, tetracycline-induced, Amplex Red fluorescence (AID 1160). The conditions noted are these: 45 min, higher = more signal, called active from +8 up or from −8 down.
Assay [20] deals with NADPH oxidase 5 (Homo sapiens) (UniProt Q96PH1). The assay is described as follows: NOX5-dependent H2O2 signal modulators, primary screen, NOX inhibitor project, cell-based, HEK293-NOX5, Amplex Red fluorescence (AID 1161). The note with it: HEK293-NOX5, ionomycin, 45 min, higher = more signal.

SMILES strings stand for the structures. Calls of active or inactive are those of the source. Unless noted, how the calls were made is not given here.

NADPH oxidase 5 (Homo sapiens), sequence (Q96PH1 whole entry, looked up): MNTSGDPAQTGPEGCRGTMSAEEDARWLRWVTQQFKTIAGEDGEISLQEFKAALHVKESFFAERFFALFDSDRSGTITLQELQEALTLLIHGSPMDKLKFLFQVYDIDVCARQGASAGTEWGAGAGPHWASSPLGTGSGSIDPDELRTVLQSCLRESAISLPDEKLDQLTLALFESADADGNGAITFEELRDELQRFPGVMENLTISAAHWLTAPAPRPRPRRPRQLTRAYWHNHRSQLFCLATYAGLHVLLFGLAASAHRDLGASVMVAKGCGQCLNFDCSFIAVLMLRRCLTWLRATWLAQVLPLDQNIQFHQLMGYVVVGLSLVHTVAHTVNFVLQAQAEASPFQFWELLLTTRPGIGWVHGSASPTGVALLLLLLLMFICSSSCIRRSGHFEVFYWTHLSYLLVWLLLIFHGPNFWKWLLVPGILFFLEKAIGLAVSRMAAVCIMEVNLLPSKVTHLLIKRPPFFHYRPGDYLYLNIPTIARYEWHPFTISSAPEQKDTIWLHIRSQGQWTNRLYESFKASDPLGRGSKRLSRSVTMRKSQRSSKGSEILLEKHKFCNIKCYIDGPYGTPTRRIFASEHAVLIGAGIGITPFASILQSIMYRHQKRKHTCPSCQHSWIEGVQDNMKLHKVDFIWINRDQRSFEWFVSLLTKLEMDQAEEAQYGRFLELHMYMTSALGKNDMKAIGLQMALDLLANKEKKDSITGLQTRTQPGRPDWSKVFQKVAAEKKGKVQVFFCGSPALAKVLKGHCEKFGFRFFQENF
NADPH oxidase 4 (Homo sapiens), sequence (Q9NPH5 whole entry, looked up): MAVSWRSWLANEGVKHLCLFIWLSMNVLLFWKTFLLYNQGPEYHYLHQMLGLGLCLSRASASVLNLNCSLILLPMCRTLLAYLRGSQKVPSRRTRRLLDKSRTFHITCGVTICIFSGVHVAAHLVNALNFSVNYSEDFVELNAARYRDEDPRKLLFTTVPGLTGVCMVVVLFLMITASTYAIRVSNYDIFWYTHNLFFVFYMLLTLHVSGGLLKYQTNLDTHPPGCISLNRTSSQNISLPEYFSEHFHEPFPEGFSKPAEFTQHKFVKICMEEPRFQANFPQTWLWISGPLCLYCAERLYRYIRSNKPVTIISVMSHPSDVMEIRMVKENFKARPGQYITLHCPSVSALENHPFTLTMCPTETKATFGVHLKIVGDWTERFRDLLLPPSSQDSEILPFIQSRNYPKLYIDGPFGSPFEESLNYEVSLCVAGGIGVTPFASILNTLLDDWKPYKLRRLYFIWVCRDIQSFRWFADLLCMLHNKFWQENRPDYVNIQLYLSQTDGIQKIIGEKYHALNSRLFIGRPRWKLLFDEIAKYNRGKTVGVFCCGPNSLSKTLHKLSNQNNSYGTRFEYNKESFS
Streptavidin (Streptomyces avidinii), sequence (P22629 whole entry, looked up): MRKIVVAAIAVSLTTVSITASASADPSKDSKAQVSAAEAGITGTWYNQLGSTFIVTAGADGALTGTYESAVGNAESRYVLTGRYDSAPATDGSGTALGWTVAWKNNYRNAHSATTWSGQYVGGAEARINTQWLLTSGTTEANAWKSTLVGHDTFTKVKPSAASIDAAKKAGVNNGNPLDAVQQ
Torsin-1A (Homo sapiens), sequence (O14656 whole entry, looked up): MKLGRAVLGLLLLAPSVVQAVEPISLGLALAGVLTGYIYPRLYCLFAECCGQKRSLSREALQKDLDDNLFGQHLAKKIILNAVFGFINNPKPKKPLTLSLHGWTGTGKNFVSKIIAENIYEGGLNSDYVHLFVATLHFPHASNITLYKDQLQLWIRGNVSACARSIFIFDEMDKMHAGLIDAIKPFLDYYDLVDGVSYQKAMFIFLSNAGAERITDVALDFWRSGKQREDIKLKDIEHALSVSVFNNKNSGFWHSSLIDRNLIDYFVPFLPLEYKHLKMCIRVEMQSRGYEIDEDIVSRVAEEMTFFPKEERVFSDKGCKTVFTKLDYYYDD
NADPH oxidase 2 (Homo sapiens), sequence (P04839 whole entry, looked up): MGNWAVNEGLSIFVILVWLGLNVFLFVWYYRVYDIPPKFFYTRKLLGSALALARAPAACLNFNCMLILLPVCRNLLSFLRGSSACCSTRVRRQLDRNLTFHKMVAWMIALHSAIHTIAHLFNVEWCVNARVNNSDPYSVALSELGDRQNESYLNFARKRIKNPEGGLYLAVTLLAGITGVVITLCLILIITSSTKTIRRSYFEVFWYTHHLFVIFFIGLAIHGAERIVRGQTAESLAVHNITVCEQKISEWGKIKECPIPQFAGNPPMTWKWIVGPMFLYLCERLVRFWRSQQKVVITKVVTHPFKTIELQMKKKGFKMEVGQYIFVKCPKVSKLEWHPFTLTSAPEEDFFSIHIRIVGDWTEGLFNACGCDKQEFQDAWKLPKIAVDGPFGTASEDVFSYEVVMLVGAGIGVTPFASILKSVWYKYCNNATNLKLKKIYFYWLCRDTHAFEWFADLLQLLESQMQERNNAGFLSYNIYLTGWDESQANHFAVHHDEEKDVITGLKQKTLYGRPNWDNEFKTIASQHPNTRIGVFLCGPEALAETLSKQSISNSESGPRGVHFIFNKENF

Consider `O=C1NC(=O)C2C1C=CC(C(O)C1CCCCC1)N2Nc1ccccn1` (stereo not given), for which the composite z-score in [1] was 0.0408; in [6] it was -0.15; in assay [7], -0.0762; in assay [8], 0.254; in assay [9], 0.852; in assay [10], 0.278. The compound further gave a composite z-score in [12] of -0.0779. In addition, the z-score was 1.06 (inactive) in assay [2]; -1.42 (inactive) in [3]; 0.433 (inactive) in [4]; 1.29 (inactive) in [5]; -1.72 (inactive) in [11]; 0.188 (inactive) in assay [13]. In addition, the z-score in [14] is 0.567 (inactive); in [15], -0.489 (inactive); in [16], 0.433 (inactive); in assay [17], -0.621; in [18] it was -1.2 (inactive); in [19] it was -3.29 (inactive). For the same compound, the z-score in [20] is -2.69.

In the case of `CCOC(=O)C[C@H]1[C@H](OC(=O)c2ccc(-c3ccccc3)cc2)[C@@H](NC(=O)c2ccc(-c3ccccc3)cc2)c2cc(OCCCO)ccc2N1C(=O)c1ccccc1`, the composite z-score amounted to 0.131 in [1]; 0.763 in assay [6]; 0.108 in assay [7]; 0.134 in assay [8]; 0.987 in assay [9]; 0.921 in assay [10]. In addition, in [12], the composite z-score is 0.0437. For the same compound, the z-score in [2] was -0.212 (inactive); in [3], -0.00979 (inactive); in [4], -0.724 (inactive); in assay [5], 0.659 (inactive); in assay [11], -0.825 (inactive); in assay [13], 0.744 (inactive). The z-score in [14] was 0.745 (inactive); in [15], -0.392 (inactive); in assay [16], 0.678 (inactive); in assay [17], -0.0382; in assay [18], 0.546 (inactive); in [19], -1.29 (inactive). The same compound returned a z-score in [20] of -0.655.

Turning to `O=C1O[C@H](c2ccccc2)[C@H](c2ccccc2)N2[C@H]1[C@@H](C(=O)O)[C@]1(C(=O)Nc3ccccc31)[C@H]2c1ccc(OCCO)cc1`, the composite z-score was -0.0515 in assay [1]; 1.08 in assay [6]; -0.0468 in assay [7]; 0.658 in assay [8]; -0.283 in assay [9]; 0.98 in assay [10]. In assay [12], the composite z-score is 0.183. Also, the z-score was 0.234 (inactive) in assay [2]; -0.369 (inactive) in [3]; 0.739 (inactive) in assay [4]; 0.727 (inactive) in assay [5]; 0.368 (inactive) in assay [11]; 3.81 (inactive) in [13]. Besides, the z-score in [14] is 0.173 (inactive); in assay [15], -0.776 (inactive); in [16], 0.124 (inactive); in assay [17] it was -0.412; in assay [18], 0.388 (inactive); in [19], 1.09 (inactive). The z-score in assay [20] stood at 0.958.

Regarding `Cc1cccc([C@H]2C[C@H]3C(Br)=C[C@@]2(CO)C(=O)[C@]32CO2)c1`, the composite z-score in [1] was 0.253; in assay [6] it was -0.376; in [7], -0.128; in assay [8], -1.59; in [9], -1.08; in [10] it was 0.462. The composite z-score in assay [12] worked out at 0.0509. The z-score in assay [2] is -0.376 (inactive); in assay [3], -0.53 (inactive); in assay [4], -0.595 (inactive); in assay [5], 3.9 (inactive); in assay [11], -0.269 (inactive); in [13] it was -0.131 (inactive). Also, the z-score is 0.27 (inactive) in assay [14]; -0.759 (inactive) in assay [15]; -0.063 (inactive) in assay [16]; -0.71 in [17]; 0.26 (inactive) in assay [18]; 0.711 (inactive) in [19]. Besides, the z-score in assay [20] was -0.0286.

With `CN1C(=O)C2CC=C(C3=CCO[C@@H]3[C@H]3CCCN3S(=O)(=O)c3ccccc3[N+](=O)[O-])CC2C1=O` (stereo not given in full), the composite z-score in assay [1] was 0.0169; in [6], -0.102; in assay [7], 0.0516; in assay [8], -0.23; in assay [9], -0.282; in assay [10], -0.151. The composite z-score in assay [12] is -0.191. Also, the z-score is 0.459 (inactive) in [2]; 0.0769 (inactive) in assay [3]; -0.505 (inactive) in assay [4]; 1.14 (inactive) in assay [5]; -0.62 (inactive) in [11]; 5.38 (inactive) in assay [13]. The z-score in [14] was 0.672 (inactive); in assay [15] it was -0.604 (inactive); in assay [16], -0.0627 (inactive); in assay [17], -0.307; in [18], 0.278 (inactive); in assay [19], 1.22 (inactive). Also, the z-score in assay [20] amounted to 0.32.

With `O=C1C2C=CC(C(O)C3CC=CCC3)N(Nc3ccc([N+](=O)[O-])cc3)C2C(=O)N1c1ccccc1` (stereo not given), the composite z-score in assay [1] was 0.632; in [6] it was 0.941; in [7] it was 0.74; in assay [8], 0.26; in assay [9], 0.483; in assay [10] it was 0.606. In assay [12], this compound had a composite z-score of 0.908. Besides, the z-score in assay [2] is -0.574 (inactive); in assay [3], -0.917 (inactive); in assay [4], 1.23 (inactive); in assay [5] it was 1.13 (inactive); in assay [11] it was -0.852 (inactive); in assay [13], 24.8 (active). Further, the z-score is 5.02 (inactive) in assay [14]; 4 (inactive) in [15]; 1.2 (inactive) in assay [16]; -0.837 in assay [17]; -1.03 (inactive) in [18]; -3.02 (inactive) in assay [19]. The z-score in assay [20] was -3.26.

Regarding `CCCCC(=C=CC[C@H](O)c1cccc(OCCO)c1)C[C@H](O)c1cc(Cl)cc(Cl)c1O`, the composite z-score in assay [1] is 0.252; in assay [6] it was 0.428; in assay [7] it was -0.0675; in assay [8] it was 0.437; in assay [9] it was 0.906; in [10], 1.84. The compound also returned a composite z-score in assay [12] of 0.0999. In addition, the z-score in assay [2] was -0.705 (inactive); in assay [3], -0.915 (inactive); in assay [4] it was 1.66 (inactive); in [5] it was 0.0904 (inactive); in [11], 0.513 (inactive); in [13], 22 (active). The z-score in assay [14] was 5.56 (inactive); in assay [15], 0.718 (inactive); in assay [16] it was 1.48 (inactive); in [17], 0.295; in assay [18], -2.45 (inactive); in [19], -1.46 (inactive). In [20], this compound showed a z-score of -2.02.

`CN1C2C=C(c3ccc(CO)cc3)C(C3C(=O)N(C(N)=O)C(=O)C32)C1C1CC1` (stereo not given): the composite z-score is -0.392 in assay [1]; 0.0747 in assay [6]; -0.271 in assay [7]; 0.0973 in assay [8]; 0.0517 in [9]; -0.104 in assay [10]. For the same compound, the composite z-score in assay [12] is -0.104. The z-score in assay [2] is 0.547 (inactive); in assay [3] it was -0.522 (inactive); in [4] it was -0.35 (inactive); in assay [5], 0.527 (inactive); in [11], 0.149 (inactive); in assay [13] it was 0.944 (inactive). Further, the z-score in assay [14] is 0.411 (inactive); in assay [15], -0.103 (inactive); in assay [16] it was 0.0864 (inactive); in [17], -0.0656; in [18] it was -1.57 (inactive); in [19], -1.29 (inactive). Moreover, in assay [20], the z-score was -0.739.
